40 molecules from PubChem BioAssay (NCATS) can be followed below.

Inconclusive results are not listed. Entries that show only a call come without a potency. Calls of active or inactive are those of the source. The call rests on the fitted dose curve; in most records, active means well fitted cell-killing curve with a large enough effect; inconclusive means small, poorly fitted or top-dose-only effect, or effect the other way; inactive means no such curve, though single readings can be large or run the other way.
Potency means the concentration at half of the fitted maximal effect.

The assay is described as follows: qHTS of pediatric cancer cell lines to identify multiple opportunities for drug repurposing: Confirmatory screen for MG 63 (6-TG R) cells (AID 1347119). Further: nearly all actives have a fitted effect of over 55% in size. The following applies: MG-63 (6-TG resistant) osteosarcoma viability; series mostly up to 45.9 µM. An excerpt: Drug repurposing or repositioning has been offered as a strategy for drug development in oncology programs. This approach has special potential for childhood cancers and other rare or orphan diseases, where the expected return on new drug development has been a disincentive to pharmaceuticals.
In this project we exploit the poly-pharmacology of drugs to discover new indications via phenotypic screening of a panel of 19 well-characterized cell lines derived from solid tumors seen in children and adolescents. The goal is to identify approved drugs with previously unrecognized anticancer properties that has the potential to reveal new mechanisms and biological processes involved in carcinogenesis or drug resistance. We employed a titration-based paradigm (quantitative high-throughput screening or qHTS), where all compounds were tested at multiple concentrations for their effect on cell viability. Concentration-response curves (CRCs) were derived directly from the primary screen, and both potency and efficacy values were used to identify compounds with robust bioactivity profiles. We screened the NIH Chemical Genomics Center (NCGC) Pharmaceutical Collection (NPC) and Mechanism Interrogation Plate (MIPE) small molecule collections of approved and investigational compounds against these cell lines; and measured metabolically active cells after 48 hours of compound treatment as a proxy for cell viability.
Assay Submitter: Nathalia J. Martinez, National Center for Advancing Translational Sciences, National Institutes of Health, Rockville, MD, USA; email: natalia.martinez@nih.gov
[1] Shen, M et al. Quantitative high-throughput phenotypic screening of pediatric cancer cell lines identifies multiple opportunities for drug repurposing. Oncotarget 2017 Dec 19;9(4):4758-4772. PMID 29435139.
The cells were obtained from University of North Carolina (UNC), Pediatric Preclinical Testing Program (PPT), and Coriell Institute (CI).
qHTS cell viability assay:
Cells were assayed in growth media at a density of 500-1,000 cells/well. Five microliters of cells were dispensed into 1,536-well, white, solid-bottom, TC-treated plates (Greiner Bio One) using a multidrop dispenser and incubated at 37 degrees C, 5% CO2, under a humidified atmosphere for 5 hours. Twenty-three nanoliters of compounds and controls (neutral control DMSO or positive control bortezomib at final concentration of 2.3 µM) were subsequently transferred by Kalypsys pintool. For primary screens, the MIPE collection was tested at 11-point dilutions (final concentrations range from 0.78 nM to 46 µM) and the NPC collection at 8-point dilutions (final concentrations range from 0.59 nM to 46 µM). Compounds tested in follow-up screens were assayed at 11-point dilutions. Cells were incubated for 48 hours, followed by addition of 3 µL of CellTiter-Glo (Promega). After a 15 min incubation at room temperature, samples were analyzed for luminescence intensity using a ViewLux High-throughput CCD imager equipped with clear filters.
(Quantitative high-throughput screening tests each substance at several concentrations.)
For the molecule `C[C@@H]1[C@H](O)[C@@H](C)C=CC=CC=CC=CC=CC=CC=C[C@H](O[C@@H]2O[C@H](C)[C@H](O)[C@H](N)[C@@H]2O)C[C@@H]2O[C@](O)(C[C@@H](O)C[C@@H](O)[C@H](O)CC[C@@H](O)C[C@@H](O)CC(=O)O[C@H]1C)C[C@H](O)[C@@H]2C(=O)O`, the Potency result was “inactive”.
Turning to `CCC(c1ccc(O)cc1)C(CC)c1ccc(O)cc1` (stereo not given), the Potency was 8270 nM (active).
The result for `COc1ccc(-c2ccc3ncc4c(c3c2)n(-c2ccc(N3CCNCC3)c(C(F)(F)F)c2)c(=O)n4C)cn1` reads 32.9 nM (active); that for `C[C@@H]1C[C@H]2[C@@H]3CCC4=CC(=O)C=C[C@]4(C)[C@@]3(F)[C@@H](O)C[C@]2(C)[C@@]1(O)C(=O)CO`, “inactive”.
For `CC(C)n1c(C=C[C@H](O)C[C@H](O)CC(=O)O)c(-c2ccc(F)cc2)c2ccccc21`, the Potency is 3290 nM (active).
To `C=CC(=O)Nc1cccc(Sc2nc(Nc3ccc(N4CCN(C)CC4)cc3)ncc2Cl)c1` belongs 18500 nM (active); to `CCCCn1c(=O)n(Cc2ccccc2F)c(=O)c2[nH]c(Cc3ccc(NC(C)=O)cc3)nc21`, “inactive”; to `Nc1ccc(-c2ccc3ncc4ccc(=O)n(-c5cccc(C(F)(F)F)c5)c4c3c2)cn1`, 20.8 nM (active).
Turning to `CNC(=O)[C@H](CC1=CN=C2C=CCC=C12)NC(=O)[C@@H](CC(=O)NO)CC(C)C`, the Potency was 1470 nM (active).
To `Cc1cnc(-c2cc(N3CCN(C(=O)CCS(C)(=O)=O)CC3)ncc2Cl)c(C)c1` belongs “inactive”.
The result for `FC(F)(F)c1ccc(C=Cc2nc(COc3ccc(CCCCn4ccnn4)cc3)co2)cc1` reads 261 nM (active); that for `Cc1ccc(C(=O)N(CCCN)[C@@H](c2nc3cc(Cl)ccc3c(=O)n2Cc2ccccc2)C(C)C)cc1`, 75.9 nM (active); that for `Cc1c(C(=O)Nc2ccc(N3C[C@@H](C)O[C@@H](C)C3)nc2)cccc1-c1ccc(OC(F)(F)F)cc1`, 10400 nM (active).
The result for `O=C(CC12CC3CC(CC(C3)C1)C2)Nc1cccc2nc(NCCNCCO)ccc12` reads “inactive”.
As for `C[C@@]1(c2cc(-c3cncnc3)c(F)cc2F)CCSC(N)=N1`, the Potency is 9270 nM (active).
The result for `CC1(COc2ccc3c(c2)ncn3-c2ccc3cccc(N4CCC(N)CC4)c3n2)COC1` reads “inactive”.
The result for `OCCn1cc(-c2ccc3c(c2)CCC3=NO)c(-c2ccncc2)n1` reads “inactive”; that for `COc1cc(CNC(=O)CCCCC=CC(C)C)ccc1O`, “inactive”.
The result for `C=C1[C@H](n2cnc3c(=O)[nH]c(N)nc32)C[C@H](O)[C@H]1CO` reads “inactive”; that for `COc1ccc2c(c1)c(C1=C(c3c[nH]c4ccccc34)C(=O)NC1=O)cn2CCCN(C)C`, “inactive”.
Consider `CC[C@]1(O)C[C@H]2CN(CCC3=c4ccccc4=N[C]3[C@@](C(=O)OC)(c3cc4c(cc3OC)N(C)[C@H]3[C@@](O)(C(N)=O)[C@H](O)[C@]5(CC)C=CCN6CC[C@]43[C@@H]65)C2)C1`, for which the Potency is 261 nM (active).
As to `CSc1cccc(Nc2ncc3cc(-c4c(Cl)cccc4Cl)c(=O)n(C)c3n2)c1`, the Potency was 1850 nM (active).
To `CC(C)C[C@@H](C(=O)N[C@H](C(=O)OC1CCCC1)c1ccccc1)[C@H](O)C(=O)NO` belongs 20800 nM (active).
The result for `CC1=C(CC(=O)O)c2cc(F)ccc2C1=Cc1ccc(S(C)=O)cc1` (stereo not given) reads “inactive”.
As for `C[C@@]1(C(=O)Nc2ccc(F)nc2)CCCN1c1nc(Nc2cc(C3CC3)[nH]n2)c2cccn2n1`, the Potency is 104 nM (active).
The result for `CO[C@H]1/C=C\O[C@@]2(C)Oc3c(C)c(O)c4c(O)c(c5c(nc6cc(C)ccn65)c4c3C2=O)NC(=O)C(C)=CC=C[C@H](C)[C@H](O)[C@@H](C)[C@@H](O)[C@@H](C)[C@H](OC(C)=O)[C@H]1C` reads “inactive”.
To `CC(C)CN(C[C@H](O)[C@H](Cc1ccccc1)NC(=O)O[C@H]1CCOC1)S(=O)(=O)c1ccc(N)cc1` belongs 8270 nM (active); to `NC(N)=Nc1nc(CSCCC(N)=NS(N)(=O)=O)cs1`, “inactive”.
The result for `O=c1[nH]nc(OCCCc2ccc(Cl)cc2)c(NCc2cccnc2)c1Br` reads 5220 nM (active).
With `CC1(C)OC2CC3C4CC(F)C5=CC(=O)C=CC5(C)C4C(O)CC3(C)[C@]2(C(=O)CO)O1` (stereo not given in full), the Potency entry was “inactive”.
Regarding `CC1CNc2c(cccc2S(=O)(=O)N[C@@H](CCCN=C(N)N)C(=O)N2CC[C@@H](C)C[C@@H]2C(=O)O)C1` (stereo not given in full), the Potency entry is “inactive”.
To `COC(=O)[C@H](c1ccccc1Cl)N1CCc2sccc2C1` belongs “inactive”; to `COC(=O)Nc1ccc(-c2nc(N3CCOCC3)c3cnn(C4CCN(C(=O)OC)CC4)c3n2)cc1`, 1310 nM (active); to `COc1cc([C@@H]2c3cc4c(cc3[C@@H](O[C@@H]3O[C@@H]5CO[C@@H](C)O[C@@H]5[C@H](O)[C@@H]3O)[C@H]3COC(=O)[C@H]23)OCO4)cc(OC)c1O`, 5850 nM (active).
The result for `CO[C@H]1/C=C\O[C@@]2(C)Oc3c(C)c(O)c4c(O)c(c(C=NN5CCN(C6CCCC6)CC5)c(O)c4c3C2=O)NC(=O)C(C)=CC=C[C@H](C)[C@H](O)[C@@H](C)[C@@H](O)[C@@H](C)[C@H](OC(C)=O)[C@H]1C` reads “inactive”.
As for `Cc1ccc(S(=O)(=O)Nc2nc3ccccc3nc2Nc2ccc3nsnc3c2)cc1`, the Potency was 16200 nM (active).
Regarding `O=C1Nc2ccc(I)cc2C1=Cc1cc(Br)c(O)c(Br)c1`, the Potency result is “inactive”.
With `Nc1ccn([C@@H]2O[C@H](CO)[C@@H](O)[C@H]2O)c(=O)n1`, the Potency entry was “inactive”.
Regarding `CN(C)CC[C@H](CSc1ccccc1)Nc1ccc(S(=O)(=O)NC(=O)c2ccc(N3CCN(Cc4ccccc4-c4ccc(Cl)cc4)CC3)cc2)cc1[N+](=O)[O-]`, the Potency is 1470 nM (active).
To `CCC[C@H](N[C@@H](C)C(=O)N1[C@@H]2CCCC[C@H]2C[C@H]1C(=O)O)C(=O)OCC` belongs “inactive”.
